# Shown are actives, neighbours in structure and some others; about 3.1% of the full set was active somewhere.
# SSB-PriA inh = inhibitors of Klebsiella pneumoniae PriA binding to SSB C-terminal tail, primary screen, biochemical, AlphaScreen. PriA–SSB C-terminal tail interaction (Klebsiella pneumoniae). AlphaScreen SSBct-PriA binding, biotinylated peptide. inhibition, % at 33 µM. 0.6% of 430,000 active; in the data active = inhibition mostly above about 37%, no sharp cut-off; inactive = mostly below about 20%;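 also: plate controls were negative control peptide for no effect and reference peptide for full effect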
# Autofluor counter = compound fluorescence in toxin protease inhibitor counterscreen. compound autofluorescence counterscreen, microsphere flow cytometry; stronger effect = higher value. AID 624483. 3.1% of 360,000 active. fluorescence intensity (concentration not given with the values); in the data active = fluorescence intensity above about 16000; inconclusive = no clear call, values can overlap the other calls
# Anthrax LF prot = Bacillus anthracis LF protease inhibitors, primary screen, biochemical, multiplex microsphere, MLPCN library; Lethal factor (Bacillus anthracis), P15917; multiplex microsphere protease cleavage assay; inhibition, % at 10 µM; 0.12% of 360,000 active; also: plate controls were buffer without enzyme for full effect and enzyme alone for no effect
# BoNT-F LC inh = BoNT/F light chain protease inhibitors, primary screen, biochemical, flow cytometry, MLPCN library | Botulinum neurotoxin type F light chain protease (Clostridium botulinum) | Multiplex microsphere protease cleavage assay | inhibition, % at 10 µM | 0.22% of 360,000 active | AID 588497, 2011; in the data active = inhibition above about 35%, passing the limit was not always enough; inconclusive = no clear call, values can overlap the other calls; also: plate controls were buffer without enzyme for full effect and enzyme alone for no effect
# BoNT-A LC inh2 = BoNT/A light chain protease inhibitors, primary screen, biochemical, flow cytometry, MLPCN library | 0.17% of 360,000 active | Botulinum neurotoxin type A light chain protease (Clostridium botulinum A str. ATCC 3502) | inhibition, % at 10 µM | multiplex microsphere protease substrate cleavage | AID 588499, 2011; also: plate controls were buffer without enzyme for full effect and enzyme alone for no effect
# Numbers without * were called inactive; ? = inconclusive; . = not tested or not shown; ! = a repeat was not active. Rule as the data show it, unless noted: active = inhibition above about 30%; inconclusive = no clear call, values can overlap the other calls; inactive = below that.
SMILES,SSB-PriA inh,Autofluor counter,Anthrax LF prot,BoNT-F LC inh,BoNT-A LC inh2
O=C1CC(CCC(=O)NC2CC2)c2ccccc2N1 (stereo not drawn),-27.9,20432*,0.0,1.8,0.7
O=C(NC1CCCC1)C1C2C=CC(C2)C1C(=O)N1CCOCC1 (stereo not drawn),-12.7,21400*,-1.6,3.4,?
COc1ccc(C2C(C(=O)Nc3ccccc3OC)=C(C)Nc3ncnn32)cc1 (stereo not drawn),-1.5,4701,-10.3,-5.2,-1.6
O=C(Nc1ccccc1C(F)(F)F)N1CCN(c2ccc3nncn3n2)CC1,-12.0,20519*,-3.9,-3.7,-1.9
Cc1nn(-c2ccccc2)c(N2CCCC2)c1C=NNC(=O)c1cc(-c2ccccn2)nc2ccccc12,19.9,.,.,.,.
CC1CCN(c2cc(N3CCOCC3)c(F)cc2[N+](=O)[O-])CC1,58.3*,4193,-4.8,?,0.4
CCOC(=O)C=c1sc(=Cc2ccccc2OC)c(=O)n1CC(=O)N1CCOCC1,-7.7,.,.,.,.
O=C(NCc1cccs1)Nc1nc(-c2cc3ccccc3o2)cs1,-11.0,.,.,.,.
Cc1nc(NC(=O)COc2ccccc2)sc1C(=O)Nc1cccc(Cl)c1,-3.9,24209*,-4.4,-8.1,?
CCOc1ccc(CCNC(=O)Cn2cnc3c(sc4cccc(Cl)c43)c2=O)cc1OCC,-11.0,.,.,.,.
CCC12CC3CC(C1)CC(C(=O)NNC(N)=O)(C3)C2,-12.6,5799,-6.8,4.2,-0.2
c1ccc(-c2nc(N3CCCCCC3)c3ccccc3n2)nc1,86.7*,2112,5.9,3.9,0.7
CC(C)c1cc(C(=O)Nc2cccc(Cl)c2)no1,-58.1,18450*,-11.9,14.1,14.2
CCOC(=O)N1CCN(C(=O)Nc2nc(CC(=O)NCc3ccco3)cs2)CC1,-7.0,.,.,.,.
O=C(O)c1ccc(Sc2nnc(-c3cccc(Br)c3)o2)c([N+](=O)[O-])c1,-5.5,22792*,-2.8,-2.7,?
O=[N+]([O-])c1c(NCCO)cc(N2CCCCCC2)c2nonc12,-10.3,3454,100.1*,?,-4.0
CCOc1nc(NCCc2ccc(OC)c(OC)c2)nc(NC(C)(C)CO)n1,-4.6,16988*,-2.4,-3.6,-1.7
Cc1ccc(C(=O)CSc2nnc(-c3c[nH]c4ccccc34)o2)cc1,-2.0,19814*,-6.5,2.0,?
O=[N+]([O-])c1cc(-c2cnc3ccccc3n2)ccc1Oc1ccc(F)cc1,-6.5,20404*,-0.6,2.2,?
O=C(Nc1nc(-c2ccccn2)cs1)c1n[nH]c2c1CCCCC2,61.8*,.,.,.,.
COC(=O)C(=CNc1ccc(Oc2ccc(F)cc2F)nc1)NC(=O)c1ccccc1,-4.6,.,.,.,.
CC(C)CN(C1CCS(=O)(=O)C1)S(=O)(=O)c1ccc2ccccc2c1 (stereo not drawn),-5.8,6863,0.1,-7.1,-5.3
O=C(C1CC(=O)N(c2ccc(F)cc2)C1)N1CCN(c2ccc(F)cc2)CC1 (stereo not drawn),-18.4,4604,5.6,-5.9,-2.2
CCCc1[nH]nc2c1C1(C(=O)N(Cc3ccccc3)c3ccccc31)C(C(=O)OC)=C(N)O2 (stereo not drawn),21.9,17223*,-15.2,8.8,7.8
O=C(NC[C@]1(O)CCOc2ccccc21)c1nc2ccccc2s1,3.0,.,.,.,.
SMILES,SSB-PriA inh,Autofluor counter,Anthrax LF prot,BoNT-F LC inh,BoNT-A LC inh2
CC(C)OP(=O)(c1ccc(N(C)C)cc1)C(O)c1ccncc1 (stereo not drawn),1.4,24190*,1.0,-4.4,-2.1
Nc1c(NC2CCCCC2)c2ccccc2oc1=O,50.0*!,22176*,-0.7,2.4,2.6
O=C(Nc1ccccc1F)c1cc(C2CCN(C(=O)Cn3cccc3)CC2)[nH]n1,-7.0,.,.,.,.
O=C(c1cccs1)N1CCN(C2CCN(Cc3ccccc3)CC2)CC1,-16.4,3609,2.9,5.3,0.1
O=C1CC(NC(=O)c2cccc3ccccc23)CN1 (stereo not drawn),-15.0,.,.,.,.
O=C1c2cc(S(=O)(=O)NCCCO)ccc2-c2ccc(S(=O)(=O)NCCCO)cc21,-25.9,21753*,-1.3,1.2,2.6
Cc1cc(C(=O)NCc2ccco2)cs1,-13.0,9797,-0.6,-4.1,-0.2
COc1ccc(CC(=O)Nc2nnc(-c3ccccc3C)s2)cc1,11.0,.,.,.,.
Cc1ccnc(SCC(=O)c2ccc(Br)cc2)c1C#N,-6.8,2042,-0.7,-2.0,0.6
CC1Cc2ccccc2N1C(=O)COC(=O)c1ccccc1NCCO (stereo not drawn),-18.9,6754,0.3,-0.5,-4.2
NC(=O)c1ccc(NC(=O)C(=O)N2CCN(c3ccccc3F)CC2)cc1,1.0,.,.,.,.
CSc1ccccc1-n1nnnc1SCC(=O)Nc1ccccc1C,-16.1,20932*,0.5,-1.2,-0.3
Cc1c(NC(=O)CC(NCc2ccccc2)C(=O)O)c(=O)n(-c2ccccc2)n1C (stereo not drawn),0.0,.,.,.,.
CC(=O)Nc1ccc(-c2nnc(SCc3c(C)cc(C)cc3C)n2C)cc1,-1.9,23890*,0.0,-3.2,0.0
CCCn1c(=O)c2ccc(C(=O)NCC(C)C)cc2n2c(=O)n(Cc3ccc(F)cc3Cl)nc12,-2.0,.,.,.,.
Cn1nc(-c2cccs2)cc1C(=O)Nc1ccccc1-c1cn2ccccc2n1,-14.0,.,.,.,.
CCOC(=O)c1ccc(NC(=O)CCNS(=O)(=O)c2ccc3c(c2)oc(=O)n3C)cc1,0.3,23217*,-2.3,0.2,-0.2
COc1ccc(-c2cc(CCCC(=O)NCCc3ccc(OC)cc3OC)no2)cc1,-10.3,24435*,-2.1,-2.4,-2.4
COc1ccccc1C(=O)NCc1ccco1,-4.3,4247,-8.9,24.5,1.3
CCSc1nnc([C@@H](N)Cc2ccccc2)o1,3.6,21095*,-1.0,-5.1,-3.6
Cn1c(=O)c2c(ncn2CCCc2ccccc2)n(C)c1=O,-5.1,20359*,-12.7,4.1,3.3
O=C(c1csc(NS(=O)(=O)c2ccccc2)n1)N1CCc2ccccc21,-26.0,.,.,.,.
Cn1c(=O)oc2cc(S(=O)(=O)NCCC(=O)NCCc3ccc(Cl)cc3)ccc21,-0.9,19293*,-9.3,0.7,1.5
COc1ccc(-c2cn[nH]c2N)c(OC)c1,-2.4,17696*,-16.7,3.8,7.1
COc1ccc(C)cc1-n1nnnc1SCC(=O)NC1CCCC1,-0.3,.,.,.,.
SMILES,SSB-PriA inh,Autofluor counter,Anthrax LF prot,BoNT-F LC inh,BoNT-A LC inh2
CC(=NNC(=O)c1ccc(C(C)(C)C)cc1)c1ccccn1,34.6,.,.,.,.
O=C(NCCC1=CCCCC1)C1CCN(S(=O)(=O)N2CCOCC2)CC1,-14.5,20881*,-1.6,-4.1,-2.0
O=S(=O)(Nc1ccc2c(c1)nc1n2CCOC1)c1ccccc1,1.3,19895*,1.5,11.5,6.1
O=C(NCc1ccc(C(=O)c2ccco2)s1)C(=O)Nc1cccc(C(F)(F)F)c1,-8.0,.,.,.,.
O=C(CCCN1C(=O)c2cccc3cccc(c23)C1=O)Nc1cccc2cnccc12,-9.0,.,.,.,.
CN(C)C(C#N)c1ccco1 (stereo not drawn),34.0,.,.,.,.
CC(C)Cn1nc(NC(=O)C(C)(C)C)c2cc3ccccc3nc21,-47.9,7060,4.1,-7.2,-0.6
COc1ccccc1NC(=O)/C=C\c1ccco1,-7.4,3971,-8.0,4.1,-0.9
COc1ccc(C(=O)N(CN2CCCC2=O)c2nccs2)cc1OC,-8.4,?,-16.7,-4.5,-1.0

# Screening results (PubChem)
